Inconclusive results are not listed. Activity calls are given as the source filed them. The call rests on the fitted dose curve; in most records, active means well fitted activation curve with a large enough effect in the signal ratio in the repeat runs, with a control signal flat (not every such curve was filed as active); inconclusive means weak or mixed curves; inactive means flat fitted curve, though single readings scatter; the % refers to the signal ratio.
assay: qHTS assay for small molecule activators of the heat shock response signaling pathway (AID 743210); settings: HeLa HSE-bla reporter, beta-lactamase ratio, 5 h; series mostly up to 62.6 µM; activation: at the top concentration
Description: U.S. Tox21 Program National Center for Advancing Translational Sciences [NCATS] NIH Chemical Genomics Center [NCGC] U.S. Environmental Protection Agency [EPA] National Institutes of Environmental Health Sciences [NIEHS] National Toxicology Program [NTP] U.S. Food and Drug Administration [FDA] Tox21 Assay Overview: Various chemicals, environmental and physiological stress conditions may lead to the activation of heat shock response/ unfolded protein response (HSR/UPR). There are three heat shock transcription factors (HSFs) (HSF-1, -2, and -4) mediating transcriptional regulation of the human HSR. To identify the compounds that activate HSR signaling, HSE-bla HeLa cell line (Invitrogen, Carlsbad, CA, USA) containing a beta-lactamase reporter gene under the control of the heat shock response elements was used to screen the Tox21 10K compound library.
Tox21 Assay Protocol Summary: The CellSensor HSE-bla HeLa cells (Invitrogen, Carlsbad, CA, USA) were dispensed at 1500 cells/6uL/well into 1536-well black wall/clear bottom plates using a Multidrop combi (Thermo Fisher Scientific, Waltham, MA) dispenser. After the assay plates were incubated at 37 C and 5% CO2 overnight, 23 nL of compounds dissolved in DMSO, positive controls or DMSO only was transferred to the assay plate by a Pintool station (Kalypsys, San Diego, CA). The plates were incubated at 37 C for 5 h. After 1 uL of LiveBLAzerTM B/G FRET substrate was added using a Flying Reagent Dispenser (Beckman Coulter, Indianapolis, IN, USA), the plates were incubated at room temperature for 2.5 h, and fluorescence intensity was measured by an Envision plate reader (PerkinElmer, Shelton, CT).
On the % scale 0 is the no-effect control and ±100 the full control effect.

SMILES | activation
CC1OCCC1=O (stereo not given) | -0.717% (inactive)
CCCSSCCC | 0.224% (inactive)
CC12CCC(C1)C(C)(C)C2O (stereo not given) | -0.116% (inactive)
O/N=C/C=N/O | -0.0347% (inactive)
CC(C)C1OCCN1CCOC(=O)NCCCCCCNC(=O)OCCN1CCOC1C(C)C (stereo not given) | -0.978% (inactive)
NCCOCCN | -1.55% (inactive)
Cc1cccc(Cl)c1 | -0.334% (inactive)
CC(C)C[C@@H]1[C@H](c2ccccc2)OC(=O)N1CCCN1CCCCCC1 | 0.441% (inactive)
N[C@@H](Cc1ccc(O)cc1)C(=O)O | 0.612% [at 13.2 µM] (inactive)
CCC(C)C(C)=O (stereo not given) | -0.199% (inactive)
CCCCCCCCCCCCCCC(=O)NC(CO)CCCCCCCCCCCCCC (stereo not given) | -1.18% [at 81.1 µM] (inactive)
CC(C)CCOC(=O)c1ccccc1 | -1.27% (inactive)
CC(=O)O[C@@H]1CC2CCC1(C)C2(C)C (stereo not given in full) | -1.77% (inactive)
Cc1c(NC(=O)c2cccnc2)c(=O)n(-c2ccccc2)n1C | 1.68% (inactive)
C=C(C)c1cccc(C(C)(C)N=C=O)c1 | -1% (inactive)
CC(=O)CC(=O)OC(C)(C)C | -1.28% (inactive)
CCOC(=O)CC1(C)OCC(C)O1 (stereo not given) | 1.86% (inactive)
C=CC(=O)OCC1CCCO1 (stereo not given) | 1.83% (inactive)
O=C(O)[C@H](O)c1ccccc1 | -1.89% (inactive)
COC(=O)c1cc(Cl)cc(Cl)c1 | -1.21% (inactive)

SMILES | activation
CCC(C)OC(C)CC (stereo not given) | -0.471% [at 81.1 µM] (inactive)
Cc1ccccc1C(N)=O | 0.107% (inactive)
CCCCCCCCCOC(=O)c1ccccc1C(=O)OCCCCCCCCC | -0.651% (inactive)
C/C=C(\C)C(C)=O | 0.372% (inactive)
O=C1CCC(=O)N1Cl | 0.343% (inactive)
N#Cc1cscn1 | 0.0858% (inactive)
C=CC(=O)CCCCC | 0.918% [at 81.1 µM] (inactive)
CC1(C)CC(OC(=O)CCCCCCCCC(=O)OC2CC(C)(C)NC(C)(C)C2)CC(C)(C)N1 | -1.72% [at 29.1 µM] (inactive)
OCC(O)CN1CCN(c2ccccc2)CC1 (stereo not given) | -0.025% (inactive)
CC(C)OC(=O)OCOP(=O)(CO[C@H](C)Cn1cnc2c(N)ncnc21)OCOC(=O)OC(C)C | -0.555% (inactive)
CC(=O)O[Si](C)(OC(C)=O)OC(C)=O | -3.15% [at 81.1 µM] (inactive)
Cc1cc(C)c(C(=O)O)c(C)c1 | -1.43% (inactive)
C=CCCCC | -0.171% [at 81.1 µM] (inactive)
CC1(C)O[C@H]2CC(=O)OC[C@]23[C@H]2CC[C@@]4(C)[C@H](c5ccoc5)OC(=O)[C@H]5O[C@]54[C@]2(C)C(=O)C[C@@H]13 | -0.0874% (inactive)
O=S(=O)(O)c1ccc2c(N=Nc3ccc(S(=O)(=O)O)c4ccccc34)c(O)c(S(=O)(=O)O)cc2c1 | -0.859% [at 5.95 µM] (inactive)
CC1=C(C(=O)O)N2C(=O)[C@@H](NC(=O)[C@H](N)c3ccccc3)[C@H]2SC1 | 1.9% (inactive)
O=C(CCCl)NCCc1ccccc1 | 0.394% (inactive)
CCCc1ccc(O)cc1 | -0.464% (inactive)
CC(O)COC(C)(C)C (stereo not given) | -0.659% (inactive)
CCO[Si](CC)(OCC)OCC | -0.21% (inactive)

Source: PubChem BioAssay (Tox21)
